Hits are enriched below; roughly 3% of the tested compounds scored in any of these assays.
SARS PLpro yeast-1: blocks SARS-CoV papain-like protease in a yeast assay; S. cerevisiae expressing SARS-CoV PLpro, growth rescue; Potency, µM (top dose mostly 32.9 µM), for the others: at the top dose activity, positive = growth rescue, actives largely listed as activators; 330,000 compounds, 0.19% hits; AID 485353; calls by dose curve; note: potency is the fitted concentration of half-maximal effect; 0% is about no effect; nearly all actives have a fitted effect of over 55% in size
Sm TGR block: S. mansoni TGR enzyme inhibition | purified TGR, DTNB reduction, TNB absorbance 405 nm | 360,000 compounds, 3% hits | Potency, µM (titrated, usually from 114 µM), without a hit: top-dose activity change, negative = inhibition, actives largely listed as inhibitors; active = well fitted inhibition curve with a large enough effect; inconclusive = small, poorly fitted or top-dose-only effect; inactive = no such curve, though single readings can be large or run the other way; note: potency is the fitted concentration of half-maximal effect; % is set by controls: 0 for no effect and ±100 for the full control effect; nearly all actives have a fitted effect of over 60% in size
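First, TGR (20 nM dispensed) and NADPH were mixed with compound. Second, a 15 min room-temperature incubation followed. Third, further NADPH and then DTNB were added to start the reaction. Finally, TNB absorbance was monitored kinetically.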
SARS PLpro yeast-2: Validates SARS-CoV PLpro inhibitor hits in yeast | AID 652038 | 1,000 compounds, 19% hits | shares compounds with SARS PLpro yeast-1 | calls only | yeast expressing SARS-CoV PLpro, growth phenotype rescue; call rule not given here
* marks the source's active call; other numbers are inactive results; i = inactive; u = inconclusive; x = no result given; + = active, no number; ! = not active in a repeat; [ ] = dose if it differs, or a comment.

SMILES | SARS PLpro yeast-1 | Sm TGR block | SARS PLpro yeast-2
O=C(Nc1cccc(-c2nnc(-c3ccccc3)o2)c1)C1CC1 | 0.9% | x | x
O=C(c1cccs1)n1nc(-c2ccco2)nc1SCc1ccccc1 | -2.5% | -12.3% | x
CC(=O)NC(c1cccc([N+](=O)[O-])c1)c1ccc2cccnc2c1O (centres undefined) | 1.12µM* | -5.3% | i
Cc1cc(C=O)c(C)n1-c1ccc(N2CCOCC2)cc1 | -16.6% | -4.6% | x
CCOC(=O)c1cc(C)sc1/N=C/C1C(=O)CCCC1=O | -13.5% | u | x
O=C(NCCc1ccc(Cl)cc1)/C(=C/c1cccnc1)NC(=O)c1ccccc1 | 15.8µM* | -11.5% | i
O=C(COC(=O)c1ccc(S(=O)(=O)NCc2ccco2)cc1)NCc1ccccc1 | 10.2% | x | x
CCOc1ccc(CCNC(=O)c2ccc(CS(=O)Cc3ccc(Cl)cc3)o2)cc1 (centres undefined) | u | 28.2µM*! | i
COc1ccc(NC(=O)CCc2c(C)nc3nc(CNC(=O)OC(C)(C)C)nn3c2C)cc1OC | x | 0.3% | x
COc1ccc(C(CCN2CCOCC2)c2c(O)cc(OC)cc2OC)cc1 (centres undefined) | 4.4% | -12.9% | x
CC(OC(=O)/C=C/c1ccc2ccccc2n1)C(=O)N(C)c1ccccc1 (centres undefined) | -1.1% | -1.6% | x
COc1cccc(/C=N/NC(=O)CSc2ccccc2C)c1O | 22.4µM* | 0.7% | +
CCOC(=O)c1ccc(NC(=O)c2c(C)nn(-c3ccc(F)cc3)c2-n2cccc2)cc1 | x | 1.7% | x
Cc1ccc(C(=O)NC2=NC(c3ccc(C)cc3)CC(=O)N2)cc1 (centres undefined) | x | -5.9% | x
COc1ccc(C(=O)Nn2c(CCC(=O)O)ccc2-c2ccc(C)cc2)cc1OC | 0.7% | u | x
CCCN1CCN(CCNC(=O)Nc2ccc(OC)c(OC)c2)CC1 | x | 3.0% | x
COC(=O)c1ccc2c(c1)sc(=NC(=O)CCS(=O)(=O)c1ccccc1)n2C | -6.7% | 31.6µM* | x
CSc1ncc(Cl)c(C(=O)Nc2ccc(NC(C)=O)cc2)n1 | -0.2% | -0.1% | x
Cc1nc([N+](=O)[O-])c(Sc2nc3ccc([N+](=O)[O-])cc3[nH]2)n1Cc1ccccc1 | 10µM* | 14.1µM* | i
O=C1CCCN1CCCNC(=S)Nc1ccccc1 | -0.5% | u | x
Cc1cc(C(=O)NNc2ccc(Cl)cc2)no1 | -5.4% | -10.7% | x
Cc1ccc(OCC(=O)c2cc(C)n(-c3ccccc3)c2C)c([N+](=O)[O-])n1 | 5.3% | -22.9% | x
Cc1ccc(C)c(CNC(=O)c2ccc3c(c2)nc2n3CCCCC2)c1 | x | -2.1% | x
CCOc1cc(C2C(C#N)=C(N)OC(C)=C2C(C)=O)c(Br)c(Br)c1OC(C)C (centres undefined) | -17.2% | u | x
COc1cccc(CNC(=O)c2ccc3c(c2)N(C)C(=O)C2CCCCN32)c1 (centres undefined) | x | -13.6% | x
SMILES | SARS PLpro yeast-1 | Sm TGR block | SARS PLpro yeast-2
CCOc1cc(N2CCCC2)ccc1[N+](=O)[O-] | u | 3.6% | i
O=C1NC(=O)C(=Cc2ccccc2Oc2ccc(F)cc2)C(=O)N1 | -1.6% | 70.8µM* | x
CCOc1cc(CNCCSc2nnnn2C)cc(Br)c1OCc1ccc(F)cc1 | u | -1.4% | i
CCOC(=O)c1c(-n2cnnn2)sc2c1CCCC2 | -3.0% | -0.2% | x
COc1cccc(C2C(C(C)=O)=C(C)Nc3ncnn32)c1 (centres undefined) | -1.0% | 4.2% | x
Cc1ccc2c(c1)c1c(c(=O)n(-c3ccccc3C)c(=O)n1Cc1ccccc1F)n2C | x | 18.6% | x
Cc1ccc(-c2ccc(CCC(=O)O)n2C(C)C)cc1 | 2.9% | 25.1µM* | x
CC(=O)c1ccc(N2CCN(C(=O)CCC(=O)c3cccs3)CC2)cc1 | -2.2% | 3.2% | x
Cc1cc2ccccn2c1C(=O)Nc1ccccc1 | -1.2% | 8.8% | x
C=CCNC(=O)Nc1ccc(F)cc1F | -0.8% | 10.1% | x
COc1cccc(C(NC(C)=O)c2ccc3cccnc3c2O)c1 (centres undefined) | 3.16µM* | -3.6% | i
COc1ccc(-c2nc3sc(CCNC(=O)c4ccco4)c(C)n3n2)cc1 | x | 7.7% | x
O=C(Nc1ccccc1N1CCOCC1)c1cc(-c2ccco2)nc2ccccc12 | 4.1% | u | x
COc1ccc(C(=O)NCC(c2cccs2)S(=O)(=O)c2cccs2)cc1 (centres undefined) | x | -26.9% | x
CCC(C)n1c(=O)c2sccc2n2c(CCCC(=O)NCc3ccccc3Cl)nnc12 (centres undefined) | x | 2.6% | x
CCOc1ccccc1NC(=O)CSc1cn(CC(=O)N2CCCCCC2)c2ccccc12 | x | 10.4% | x
O=C(O)[C@H]1CCC(=O)N1Cc1ccco1 | -1.0% | -15.4% | x
COC(=O)c1ccc(N2CCN(CCNC(=O)Nc3ccc(OC)cc3)CC2)cc1 | u | 6.2% | i
O=[N+]([O-])c1ccc(/C=N/Nc2nc(N3CCOCC3)nc(N3CCOCC3)n2)cc1 | 0.4% | x | x
O=C(/C=C/c1c(Cl)cccc1Cl)N1CCOCC1 | -0.5% | -19.5% | x
O=C(NCc1ccco1)c1cc(-c2ccccc2)nc2ccccc12 | -11.9% | 30.9% | x
O=C1NC(Cc2c[nH]c3ccccc23)C(=O)N1Cc1ccccc1 (centres undefined) | -0.2% | -15.3% | x
O=C(NCCO)c1ccc(Cl)c(Cl)c1 | -2.2% | 15.6% | x
COc1cc(CNCCSc2nnnn2C)cc(Br)c1OCc1ccc(F)cc1 | -12.2% | -16.7% | x
CC(=O)Oc1ccc(-c2cccc(C(=O)OCC(=O)Nc3ccccc3Oc3ccccc3)c2)cc1 | u | 5.3% | +
SMILES | SARS PLpro yeast-1 | Sm TGR block | SARS PLpro yeast-2
CCc1ccc(NC(=O)c2sc(-n3nc(C)c(CCC(C)C)c3C)nc2C)cc1 | x | 5.5% | x
COc1ccc(-c2nc(CS(=O)CC(=O)NCc3ccc(Cl)cc3)c(C)o2)cc1 (centres undefined) | 6.4% | u | x
Cc1c(Br)cc(C(=O)NCc2ccco2)c(C)c1C | 3.5% | 35.5µM* | x
CCc1cccc(N2C(=O)CS(=O)(=O)C23C(=O)N(Cc2ccccc2)c2ccc(C)cc23)c1 (centres undefined) | x | -2.8% | x
Cc1ccc2cccc(NC(=O)c3cccc4c(Br)cccc34)c2n1 | x | 2.7% | x
COc1ccc(OC(=O)c2nc(SCc3ccccc3C)ncc2Cl)cc1 | x | 5.4% | x
CCOC(=O)CC1ON(C)C(=O)N1c1ccc(Cl)cc1Cl (centres undefined) | x | 0.3% | x
CC(C)c1ccc(NC(=O)CN2C(=O)NC3(CCCC3)C2=O)cc1 | 3.55µM* | 0.6% | i
Cc1ccc(CNC(=O)c2ccc(N3CCCC3)c(NC(=O)Nc3ccc(C)cc3)c2)cc1 | x | 4.2% | x
CC1(c2nnc(-c3ccc(Cl)cc3)o2)CC(c2ccc([N+](=O)[O-])cc2)=NO1 (centres undefined) | -0.4% | -9.7% | x
C/C(=N/NS(=O)(=O)c1ccc(C(C)C)cc1)c1ccncc1 | 2.6% | 10.9% | x

From PubChem BioAssay
